Screening data from PubChem BioAssay.
CD40 NFkB inh: CD40 pathway inhibition in BL2 cells; BL2 NF-kB luciferase reporter, CD40L-induced, 4 h; 0.94% of 83,000 active; inhibition, % at 10 µM;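 active = mean inhibition of at least 50% with a set share of replicates also reaching that level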;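 also: 0% = neutral control wells and 100% = IKK inhibitor VII at 50 µM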
Starred values were filed as active, the others as inactive; ! = repeats disagree; [ ] = remark or other dose. The entries come from a sample that favours hits as a whole.

SMILES	CD40 NFkB inh
C=C1CC(Cn2cc(Br)c(=O)[nH]c2=O)(c2ccc(-c3ccccc3)cc2)OC1=O (centres undefined)	64*
Cc1cc(C)nc(NC(N)=NCCc2ccccc2)n1	16
CN1C(=O)c2ccccc2C(O)c2ccccc21 (centres undefined)	15
COc1ccc(S(=O)(=O)Nc2ccc3c(c2)C(=O)N([C@@H](C)CO)C[C@@H](C)[C@H](CN(C)Cc2ccc(C(F)(F)F)cc2)OCCCC[C@H](C)O3)cc1	28[25 µM]
O=C(CNCCO)N1N=C(c2cccs2)CC1c1cccs1 (centres undefined)	31*
O=C(Nc1ccc2c(c1)OCO2)N[C@@H]1CC[C@@H](CCNC(=O)C2CCCC2)O[C@@H]1CO	-7
CC(=O)N1Cc2cc(C(=O)NCc3cccc(F)c3)nc(-c3cccc(C4=CCCC4)c3)c2[C@@H]1CCO	4
O=C(Cc1ccccn1)N1CC(=O)N2[C@H](C1)[C@H](c1ccc(C#CC3CCCC3)cc1)[C@@H]2CO	1
C[C@@H]1C[C@H]2[C@@H]3C[C@H](F)C4=CC(=O)C=C[C@]4(C)[C@@]3(F)[C@@H](O)C[C@]2(C)[C@@]1(O)C(=O)COC(=O)C(C)(C)C	33
CC(NCCc1ccc(O)cc1)C(O)c1ccc(O)cc1 (centres undefined)	-1
CCCC#Cc1ccc([C@@H]2[C@H](C#N)N(C(=O)C3CCCC3)[C@H]2CO)cc1	6
Cc1cc(C(=O)Nc2cc(S(C)(=O)=O)ccc2Cl)no1	0
O=C(Nc1cccc(Cl)c1)N1C[C@@H]2[C@H](c3ccccc31)[C@@H](CO)N2C(=O)C1CC1	3
COc1ccc(S(=O)(=O)N(C)C[C@H]2OCc3ccccc3-c3c(n(C)c4ccccc34)C(=O)N([C@H](C)CO)C[C@H]2C)cc1	4
Cn1cc(C(=O)c2ccccc2)cc1-c1nc2ccccc2n1C	-2
O=C(NC1CCCC1)c1nc2c(nnn2Cc2cccc(Cl)c2)c(=O)[nH]1	22
C[C@@H]1CN([C@@H](C)CO)C(=O)Cc2cc(NC(=O)Cc3cn(C)c4ccccc34)ccc2O[C@H]1CN(C)Cc1ccccc1	11
CC=Cc1ccc2n(c1=O)C[C@@H]1[C@@H](CO)[C@H](C(=O)NCC(F)(F)F)[C@H]2N1C(=O)C1CCCCC1 (mixture of isomers)	-2
C=C1C(=O)OC2C1C(OC(=O)C(C)=CC)CC(=C)C1C(O)C3OC3(C)C21O (centres undefined)	33
COc1ccccc1S(=O)(=O)N[C@H]1CC[C@@H](CCNC(=O)C2CCCC2)O[C@H]1CO	1
CN(C)C(=O)[C@@H]1[C@@H](CO)[C@@H]2Cn3c(ccc(-c4cncnc4)c3=O)[C@@H]2N1Cc1cc(F)ccc1F	6[25 µM]
C[C@@H]1CN([C@@H](C)CO)C(=O)c2c(c3ccccc3n2C)-c2ccccc2CO[C@H]1CN(C)Cc1cccc(C(=O)Nc2ccccc2N)c1	60*[25 µM]
O=C(Cc1ccccc1)N1CC[C@@H]2[C@@H](CO)Nc3ccc(-c4cccc(F)c4)cc3[C@@H]21	-16[25 µM]
COC(=O)/C=C/S(=O)(=O)c1ccc(NC(C)=O)cc1	106*
C[C@H]1CN([C@@H](C)CO)C(=O)c2c(c3ccccc3n2C)-c2ccccc2CO[C@H]1CN(C)Cc1ccccc1C(F)(F)F	8[25 µM]
SMILES	CD40 NFkB inh
c1ccc2oc(C3=NNC(=NC4CC4)SC3)cc2c1	66*
Clc1ccc(-c2cnc3n2CCCCC3)cc1	-3
Cc1[nH]c2ccccc2c1C(c1ccccn1)N1CCC(C(N)=O)CC1 (centres undefined)	62*
NC1=C(Cl)C(=O)c2ccc(S(N)(=O)=O)cc2C1=O	60*
COc1ccccc1Nc1nc(NCc2ccco2)c2ccccc2n1	-21
CNC[C@@H]1Oc2ccc(N(C)C)cc2C(=O)N(C)C[C@H]1C	8
C[C@@H]1CN([C@H](C)CO)C(=O)CCCn2cc(nn2)CO[C@@H]1CN(C)C(=O)Nc1cccc(C(F)(F)F)c1	12[25 µM]
OC(CN1CCOCC1)Cn1c(-c2cccc(Cl)c2)nc2ccccc21 (centres undefined)	0
O=C(Nc1cc(F)ccc1F)N[C@@H]1CC[C@H](CCn2cc(C3CCCC3)nn2)O[C@@H]1CO	0
N#C[C@H]1[C@@H](c2ccc(C#Cc3ccccc3F)cc2)[C@@H](CO)N1C(=O)C1CCC1	8
COCC(=O)Nc1ccc2c(c1)C(=O)N(C)C[C@H](OC)[C@H](C)CN(C(=O)c1ccncc1)[C@H](C)CO2	0[25 µM]
CCC(=O)N1[C@@H](CO)[C@@H](c2ccccc2)C12CN(Cc1ccccc1Cl)C2	8[25 µM]
O=C1N[C@H](Cc2ccccc2)COCc2cn(nn2)CC[C@H]1Cc1ccccc1	-2
c1ccc(N2CCN(c3nc4cc5c(cc4s3)OCCO5)CC2)cc1	-76
O=C(Nc1nc2c(s1)CCCC2)c1cccnc1	-67
CCCN(CC(=O)Nc1ccccc1OC)C(=O)c1ccccn1	-2
COCC(=O)N1[C@H](C#N)[C@@H](c2ccccc2C2=CCCCC2)[C@H]1CO	-5[25 µM]
CC(C)[C@H]1CC=CC[C@@H](C)Oc2ccccc2C(=O)N(C)[C@H](C(C)C)C(=O)N1 (mixture of isomers)	0[25 µM]
COc1ccc2c3c([nH]c2c1)[C@@H](CO)N(Cc1ccc(Cl)cc1)CC31CN(S(C)(=O)=O)C1	11[25 µM]
N#C[C@@H]1[C@@H](c2ccccc2C2=CCCC2)[C@H](CO)N1C(=O)C1CCC1	9[25 µM]
CC(C)(C)OC(=O)CC(S(=O)(=O)c1ccccc1)S(=O)(=O)c1ccccc1	67*
CN(C)C(=O)c1cccc(-c2ccc(C3[C@@H]4CN(S(=O)(=O)c5ccccc5F)C[C@H]3N4)cc2)c1 (some centres undefined)	7
CC1(C)CC(Nc2ccc(Nc3ccccc3)cc2)CC(C)(C)N1	100*
C[C@@H]1CN([C@@H](C)CO)C(=O)c2cc(NC(=O)CCC(F)(F)F)ccc2O[C@@H](C)CCCCO[C@H]1CN(C)C(=O)Nc1cccc2ccccc12	6
O=C(c1ccccc1)N1CC[C@@H]2[C@@H](CO)Nc3ccc(-c4ccccc4F)cc3[C@@H]21	-2
O=C1C=CC(=O)N1CCCCCCCCCCN1C(=O)C=CC1=O	110*
CO[C@@H]1CN(C)C(=O)c2cc(NS(=O)(=O)c3ccccc3C)ccc2OC[C@@H](C)N(S(=O)(=O)c2ccccc2)C[C@H]1C	9[25 µM]
COc1ccc2[nH]c(=O)c(CN(Cc3cccs3)S(=O)(=O)c3cccc4nsnc34)cc2c1	55*
COc1ccc2c3c(n(C)c2c1)[C@@H](CO)N(C)CC31CN(S(=O)(=O)c2cccc(C)c2)C1	8[25 µM]
COc1ccccc1S(=O)(=O)N(C)C[C@@H]1OCc2cn(nn2)CCCC(=O)N([C@@H](C)CO)C[C@@H]1C	3[25 µM]
